Test results: PubChem BioAssay (NCATS)
Inconclusive results are not listed. Activity calls are given as the source filed them. The call rests on the fitted dose curve; in most records, active means well fitted inhibition curve with a large enough effect; inconclusive means small, poorly fitted or top-dose-only effect; inactive means flat fitted curve, though single readings scatter.

Columns and labels:
Experiment in all cases: qHTS profiling for inhibitors of Plasmodium falciparum proliferation (AID 504749); further: nearly all actives have a fitted effect of over 60% in size
Conditions in all cases: P. falciparum in erythrocytes, SYBR Green DNA, 72 h; series mostly up to 28.7 µM
[1] = test system: CP286
In short: (§1)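 P. falciparum-infected erythrocytes (0.3% parasitemia, 2.5% hematocrit final) were exposed to compounds for 72 h at 37 C in 5% CO2, then lysed with SYBR Green buffer overnight at room temperature; parasite DNA fluorescence was normalized to artemisinin and DMSO controls.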

[2] = test system: CP291
In short: as §1

[3] = test system: CP297
In short: as §1

[4] = test system: CP305
In short: as §1

[5] = test system: CP315
In short: as §1

[6] = test system: CP325
In short: as §1

[7] = test system: CP329
In short: as §1

[8] = test system: CP335
In short: as §1

[9] = test system: DFO2036
In short: as §1

[10] = test system: DIV14
In short: as §1

[11] = test system: DIV17
In short: as §1

[12] = test system: DIV30
In short: as §1

[13] = test system: Dd2
In short: as §1

[14] = test system: ECU
In short: as §1

[15] = test system: FAB9
In short: as §1

[16] = test system: GB4
In short: as §1

[17] = test system: HB3
In short: as §1

[18] = test system: ICS
In short: as §1

[19] = test system: JCK
In short: as §1

[20] = test system: N140
In short: as §1

Measured: Potency
Potency means the concentration at half of the fitted maximal effect.

Cc1cccc(N(C)C(=S)Oc2ccc3ccccc3c2)c1
inactive: [1] | [2] | [3] | [4] | [5] | [6] | [7] | [8] | [9] | [10] | [11] | [12] | [13] | [14] | [15] | [16] | [17] | [18] | [19] | [20]

CC(C)NCC(O)c1ccc(NS(C)(=O)=O)cc1 (configuration not stated)
inactive: [1] | [2] | [3] | [4] | [5] | [6] | [7] | [8] | [9] | [10] | [11] | [12] | [13] | [14] | [15] | [16] | [17] | [18] | [19] | [20]

O=C(O)c1cc(=O)[nH]c(=O)[nH]1
inactive: [1] | [2] | [3] | [4] | [5] | [6] | [7] | [8] | [9] | [10] | [11] | [12] | [13] | [14] | [15] | [16] | [17] | [18] | [19] | [20]

O=S(=O)(O)CCS
inactive: [1] | [2] | [3] | [4] | [5] | [6] | [7] | [8] | [9] | [10] | [11] | [12] | [13] | [14] | [15] | [16] | [17] | [18] | [19] | [20]

Nc1[nH]c(=O)ncc1F
inactive: [1] | [2] | [3] | [4] | [5] | [6] | [7] | [8] | [9] | [10] | [11] | [12] | [13] | [14] | [15] | [16] | [17] | [18] | [19] | [20]

COC(=O)Nc1nc2ccc(Sc3ccccc3)cc2[nH]1
inactive: [1] | [2] | [3] | [4] | [5] | [6] | [7] | [8] | [9] | [10] | [11] | [12] | [13] | [14] | [15] | [16] | [17] | [18] | [19] | [20]

Nc1nc(N)nc(-c2cc(Cl)ccc2Cl)n1
inactive: [1] | [2] | [3] | [4] | [5] | [6] | [7] | [8] | [9] | [10] | [11] | [12] | [13] | [14] | [15] | [16] | [17] | [18] | [19] | [20]

O=P(O)(O)C(O)(Cc1cccnc1)P(=O)(O)O
inactive: [1] | [2] | [3] | [4] | [5] | [6] | [7] | [8] | [9] | [10] | [11] | [13] | [14] | [15] | [16] | [17] | [18] | [19] | [20]

CCOCC(O)COc1ccc(NC(=O)CC[S+](C)C)cc1 (configuration not stated)
inactive: [1] | [2] | [3] | [4] | [5] | [6] | [7] | [8] | [9] | [10] | [11] | [12] | [13] | [14] | [15] | [16] | [17] | [19] | [20]

CN(C)CCc1c[nH]c2ccc(CS(=O)(=O)N3CCCC3)cc12
inactive: [1] | [2] | [3] | [4] | [5] | [6] | [7] | [9] | [10] | [11] | [12] | [13] | [14] | [15] | [16] | [17] | [18] | [19] | [20]

S=P(N1CC1)(N1CC1)N1CC1
inactive: [1] | [2] | [3] | [4] | [5] | [6] | [7] | [8] | [9] | [10] | [11] | [13] | [14] | [15] | [16] | [17] | [18] | [19] | [20]

CCOC(=O)[C@H](CCc1ccccc1)N[C@H]1CS[C@H](c2cccs2)CN(CC(=O)O)C1=O
inactive: [1] | [2] | [3] | [4] | [5] | [6] | [7] | [8] | [9] | [11] | [12] | [13] | [15] | [17] | [19]

C[C@]12C=CC(=O)C=C1CC[C@@H]1[C@@H]2C(=O)C[C@@]2(C)[C@H]1CC[C@]2(O)C(=O)CO
inactive: [1] | [2] | [3] | [4] | [5] | [6] | [7] | [8] | [9] | [10] | [11] | [12] | [13] | [14] | [15] | [16] | [17] | [18] | [19] | [20]

CC[C@H](NC(C)C)[C@H](O)c1ccc(O)c2[nH]c(=O)ccc12
inactive: [1] | [2] | [3] | [4] | [5] | [6] | [7] | [8] | [9] | [10] | [11] | [13] | [14] | [15] | [16] | [17] | [18] | [19] | [20]

CC(=O)Oc1ccccc1C(=O)Nc1ncc([N+](=O)[O-])s1
inactive: [2] | [3] | [4] | [5] | [6] | [7] | [9] | [12] | [14] | [15] | [19] | [20]
active: [1] 12.6 µM | [10] 13.5 µM | [11] 12 µM | [18] 11.2 µM

C1CCC(C(CC2CCCCN2)C2CCCCC2)CC1 (configuration not stated)
active: [1] 3.98 µM | [2] 12 µM | [3] 13.5 µM | [8] 9.53 µM | [9] 11.2 µM | [10] 3.79 µM | [11] 3.38 µM | [13] 12.6 µM | [14] 5.01 µM | [16] 9.53 µM | [17] 11.2 µM | [18] 1.12 µM | [19] 12.6 µM | [20] 10 µM

CC[C@H](C)C(=O)O[C@H]1C[C@@H](C)C=C2C=C[C@H](C)[C@H](CC[C@@H]3C[C@@H](O)CC(=O)O3)[C@H]21
inactive: [1] | [2] | [3] | [4] | [5] | [6] | [7] | [9] | [10] | [12] | [13] | [14] | [15] | [16] | [17] | [18] | [19] | [20]

CNNCc1ccc(C(=O)NC(C)C)cc1
inactive: [1] | [2] | [3] | [4] | [5] | [6] | [7] | [8] | [9] | [12] | [13] | [14] | [15] | [16] | [17] | [19] | [20]

CCN(C)C(=O)Oc1cccc([C@H](C)N(C)C)c1
inactive: [1] | [2] | [3] | [4] | [5] | [6] | [7] | [8] | [9] | [10] | [11] | [12] | [13] | [14] | [15] | [16] | [17] | [18] | [19] | [20]

OC(Cn1cncn1)(Cn1cncn1)c1ccc(F)cc1F
inactive: [1] | [2] | [3] | [4] | [5] | [6] | [7] | [8] | [9] | [11] | [12] | [13] | [14] | [15] | [16] | [17] | [18] | [19] | [20]

CC(C)(C#N)c1cc(Cn2cncn2)cc(C(C)(C)C#N)c1
inactive: [1] | [2] | [3] | [4] | [5] | [6] | [7] | [9] | [10] | [11] | [12] | [13] | [14] | [15] | [16] | [17] | [18] | [19] | [20]

COc1ccc(-c2ccc3cc(C(=O)O)ccc3c2)cc1C12CC3CC(CC(C3)C1)C2
inactive: [1] | [2] | [3] | [4] | [5] | [6] | [7] | [8] | [9] | [10] | [11] | [12] | [13] | [14] | [15] | [16] | [17] | [19] | [20]

Cc1noc(NS(=O)(=O)c2ccc(N)cc2)c1C
inactive: [1] | [2] | [3] | [4] | [6] | [7] | [8] | [9] | [10] | [11] | [12] | [13] | [14] | [15] | [16] | [17] | [18] | [19] | [20]

Cn1nnc2c(C(N)=O)ncn2c1=O
inactive: [1] | [2] | [3] | [4] | [5] | [6] | [7] | [8] | [9] | [11] | [12] | [13] | [14] | [15] | [16] | [17] | [18] | [19] | [20]

CC(C)(Sc1cc(C(C)(C)C)c(O)c(C(C)(C)C)c1)Sc1cc(C(C)(C)C)c(O)c(C(C)(C)C)c1
inactive: [2] | [3] | [4] | [6] | [7] | [9] | [10] | [11] | [12] | [13] | [14] | [15] | [16] | [19] | [20]
active: [1] 3.98 µM | [8] 3.61 µM | [18] 3.16 µM

CC1=NN(c2ccccc2)C(=O)C1
inactive: [1] | [2] | [3] | [4] | [5] | [6] | [7] | [8] | [9] | [10] | [11] | [12] | [13] | [14] | [15] | [16] | [17] | [19] | [20]
